A short description of assay [1]: Quantitative High-Throughput drug screen in 47 multiple myeloma cell lines against the NCATS MIPE library collection: MM1R_ATCC cell viability assay (AID 1918981). Also: nearly all actives have a fitted effect of over 35% in size. Also: potency is read from the fitted curve at half-maximal effect. In short, it runs like this: (§1)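 MIPE 4.0 approved/investigational drugs; 500 cells/well; 48 h 37 °C humidified 5% CO2; CTG luminescence readout; DMSO = 100%, media = 0% viability.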
Assay [2] is described as follows: Quantitative High-Throughput drug screen in 47 multiple myeloma cell lines against the NCATS MIPE library collection: LP1_DSMZ cell viability assay (AID 1918982). Also: nearly all actives have a fitted effect of over 35% in size. Also: potency is read from the fitted curve at half-maximal effect. Put shortly: as §1
A short description of assay [3]: Quantitative High-Throughput drug screen in 47 multiple myeloma cell lines against the NCATS MIPE library collection: KMS28PE_JCRB cell viability assay (AID 1918983). Also: nearly all actives have a fitted effect of over 35% in size. Also: potency is read from the fitted curve at half-maximal effect. In short, it runs like this:
as §1

A short description of assay [4]: Quantitative High-Throughput drug screen in 47 multiple myeloma cell lines against the NCATS MIPE library collection: L363_DSMZ cell viability assay (AID 1918984). Also: nearly all actives have a fitted effect of over 40% in size. Also: potency is read from the fitted curve at half-maximal effect. In short, it runs like this:
as §1

The nature of assay [5]: Quantitative High-Throughput drug screen in 47 multiple myeloma cell lines against the NCATS MIPE library collection: KMS34_JCRB cell viability assay (AID 1918985). Also: nearly all actives have a fitted effect of over 40% in size. Also: potency is read from the fitted curve at half-maximal effect. Put shortly:
as §1

The nature of assay [6]: Quantitative High-Throughput drug screen in 47 multiple myeloma cell lines against the NCATS MIPE library collection: OCIMY7_PLB cell viability assay (AID 1918987). Also: nearly all actives have a fitted effect of over 65% in size. Also: potency is read from the fitted curve at half-maximal effect. Conditions: OCI-MY7 myeloma viability, CellTiter-Glo ATP, 48 h; viability (% of DMSO): at 45.8 µM (top of the series). Put shortly: as §1
The nature of assay [7]: Quantitative High-Throughput drug screen in 47 multiple myeloma cell lines against the NCATS MIPE library collection: OCIMY5_PLB cell viability assay (AID 1918988). Also: nearly all actives have a fitted effect of over 65% in size. Also: potency is read from the fitted curve at half-maximal effect. Put shortly:
as §1

Assay [8] is described as follows: Quantitative High-Throughput drug screen in 47 multiple myeloma cell lines against the NCATS MIPE library collection: SKMM1_PLB cell viability assay (AID 1919863). Also: nearly all actives have a fitted effect of over 35% in size. Also: potency is read from the fitted curve at half-maximal effect. Conditions: SKMM1 myeloma viability, CellTiter-Glo ATP, 48 h; viability: stronger effect = lower value. Put shortly:
as §1

Assay [9] can be described thus: Quantitative High-Throughput drug screen in 47 multiple myeloma cell lines against the NCATS MIPE library collection: OPM1_PLB cell viability assay (AID 1918989). Also: nearly all actives have a fitted effect of over 40% in size. Also: potency is read from the fitted curve at half-maximal effect. Put shortly: as §1
Assay [10] can be described thus: Quantitative High-Throughput drug screen in 47 multiple myeloma cell lines against the NCATS MIPE library collection: MM1S_ATCC cell viability assay (AID 1918980). Also: nearly all actives have a fitted effect of over 45% in size. Put shortly:
as §1

Records with an inconclusive call do not appear. A number with no mark means an inactive call. The source made the active and inactive calls. Calls follow the shape of the dose curve; as a rule, active = well fitted cell-killing curve with a large enough effect; inconclusive = small, poorly fitted or top-dose-only effect, or effect the other way; inactive = no such curve, though single readings can be large or run the other way.

For 18 compounds, Potency and viability results are on record in PubChem BioAssay (NCATS).

Regarding `CCN(CC)CCNC(=O)c1c(C)[nH]c(C=C2C(=O)Nc3ccc(F)cc32)c1C`, the Potency is 3030 nM (active) in assay [1]; 30300 nM (active) in assay [2]; 5400 nM (active) in [3]; 540 nM (active) in [4]; 6050 nM (active) in assay [5]; 171 nM (active) in [6]. The Potency in assay [7] was 8550 nM (active); in assay [8], 27000 nM (active).
For the compound `Cc1cncc2cccc(S(=O)(=O)N3CCCN(C(=O)CN)C[C@@H]3C)c12`, the Potency result in assay [1], in [2], in [4] and in assay [9] was “inactive” each time. Moreover, the Potency in assay [3] is 18700 nM (active); in [7], 1480 nM (active).
For `CCCCCCCCCCCCc1ccc(S(=O)(=O)Nc2nncs2)cc1`, the Potency in [1] was 18700 nM (active). In addition, the Potency result in assay [2], in assay [3], in [4], in assay [5], in [7] and in [9] was “inactive” each time.
`CC1(C)CC(O)CC(C)(C)N1[O]`: the Potency result in assay [1], in [2], in assay [3], in assay [4] and in assay [9] was “inactive” throughout.
Regarding `COc1ccc2c(c1OC)C(=O)OC2[C@H]1c2c(cc3c(c2OC)OCO3)CCN1C` (some centres undefined), the Potency was 418 nM (active) in [1]; 132 nM (active) in assay [2]; 52.6 nM (active) in [3]; 74.3 nM (active) in assay [4]; 37.2 nM (active) in assay [5]; 23.5 nM (active) in assay [7]. Also, in [8], the Potency was 23.5 nM (active).
In the case of `CC1=C(C(=O)Nc2cc3cn[nH]c3cc2F)C(c2ccc(Cl)cc2F)N=C(c2ccnc(Cl)c2)N1` (centres undefined), the Potency in assay [1] was 18700 nM (active); in [3] it was 20900 nM (active); in assay [4], 18700 nM (active); in assay [7], 16600 nM (active); in assay [9], 18700 nM (active). Further, the Potency result in assay [2] is “inactive”.
For the compound `CC[C@H]1OC(=O)[C@H](C)[C@@H](O[C@H]2C[C@@](C)(OC)[C@@H](O)[C@H](C)O2)[C@H](C)[C@@H](O[C@@H]2O[C@H](C)C[C@H](N(C)C)[C@@H]2O)[C@](C)(OC)C[C@@H](C)C(=O)[C@H](C)[C@@H](O)[C@]1(C)O`, the Potency entry in [1], in assay [2], in [3], in [4], in assay [6] and in assay [9] was “inactive” throughout. In addition, the Potency in [8] is 105 nM (active).
For `O=C1NC(=O)[C@@H](c2cn3c4c(cccc24)CCC3)[C@H]1c1c[nH]c2ccccc12`, the Potency in assay [1] is 14800 nM (active); in assay [2] it was 1050 nM (active); in [3], 833 nM (active); in [4], 118 nM (active); in assay [5], 418 nM (active); in [6] it was 37.2 nM (active). Besides, the Potency in [9] was 2090 nM (active); in assay [8] it was 132 nM (active).
Take `Nc1ccn(C2CO[C@H](CO)O2)c(=O)n1` (some centres undefined): the Potency entry in [1], in [2], in assay [3] and in assay [4] was “inactive” throughout.
`COc1cccc2c1C(=O)c1c(O)c3c(c(O)c1C2=O)C[C@@](O)(C(=O)CO)C[C@@H]3O[C@H]1C[C@H](N)[C@H](OC2CCCCO2)[C@H](C)O1` (some centres undefined): the Potency in assay [1] was 296 nM (active); in assay [2] it was 18700 nM (active); in [3], 2640 nM (active); in assay [8], 2640 nM (active). Moreover, the Potency result in assay [4] was “inactive”.
In the case of `C[C@H]1O[C@H](O[C@H]2[C@H](O)[C@@H](O)[C@@H](O[C@H]3[C@H](O)[C@@H](O)C(O)O[C@H]3CO)O[C@H]2CO)[C@H](O)[C@@H](O)[C@H]1N[C@H]1C=C(CO)[C@@H](O)[C@H](O)[C@@H]1O` (some centres undefined), the Potency result in [1], in [2], in assay [3] and in [9] was “inactive” throughout. For the same compound, the Potency in assay [4] is 20900 nM (active). For the same compound, the viability in assay [8] was 131%.
`CCCc1nc(C(C)(C)O)c(C(=O)O)n1Cc1ccc(-c2ccccc2-c2nn[nH]n2)cc1`: the Potency result in [1], in [2], in assay [3], in [4] and in assay [5] was “inactive” in each case. In addition, in [8], the viability was 131%.
For the compound `CC(=O)ON=C1C(c2c(O)[nH]c3cc(Br)ccc23)=Nc2ccccc21`, the Potency in assay [1] was 16600 nM (active); in assay [2], 11800 nM (active); in assay [3], 20900 nM (active); in [4], 3720 nM (active); in assay [5], 4690 nM (active); in assay [8], 18700 nM (active).
Regarding `COc1ccc(S(=O)(=O)Nc2cccnc2Nc2ccc(O)cc2)cc1`, the Potency in assay [1] is 105 nM (active); in assay [2] it was 148 nM (active); in [3], 105 nM (active); in [5], 46.9 nM (active); in assay [6], 37.2 nM (active); in assay [7], 37.2 nM (active). The Potency in assay [9] was 235 nM (active); in assay [8], 37.2 nM (active). For the same compound, the Potency result in assay [4] was “inactive”.
On to `CCN(C(=O)c1c(O)c2c(Cl)cccc2n(C)c1=O)c1ccccc1`, for which the Potency result in [1], in assay [2], in [3], in assay [4], in assay [7] and in assay [9] was “inactive” throughout.
Turning to `COC(=O)[C@@H]1[C@H]2C[C@@H]3c4[nH]c5ccccc5c4CCN3C[C@@H]2CC[C@@H]1O`, the Potency entry in assay [1], in assay [2], in assay [3], in [4], in assay [6] and in assay [9] was “inactive” throughout.
Take `C=CC[C@@H]1C=C(C)C[C@H](C)C[C@H](OC)[C@H]2O[C@@](O)(C(=O)C(=O)N3CCCC[C@H]3C(=O)O[C@H](C(C)=C[C@@H]3CC[C@H](O)[C@H](OC)C3)[C@@H](C)[C@@H](O)CC1=O)[C@@H](C)C[C@@H]2OC`: the Potency in [1] is 833 nM (active); in assay [2], 3320 nM (active); in assay [3], 2350 nM (active); in assay [4] it was 1180 nM (active); in [6], 2090 nM (active); in assay [7], 662 nM (active). The Potency in [9] was 2640 nM (active); in assay [8] it was 1180 nM (active).
For `CCc1cc(C(C)=NOCc2ccc(C3CCCCC3)c(C(F)(F)F)c2)ccc1CN1CC(C(=O)O)C1`, the Potency entry in assay [10] is “inactive”. The Potency is 16600 nM (active) in [6], 18700 nM (active) in [9] and 18700 nM (active) in assay [8].
